According to PubChem BioAssay:

System: not listed separately
Assay: small-molecule binders of probe aNOTCH2, primary screen, biochemical, small-molecule microarray, 635/667 nm fluorescence (AID 1121);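 note: score merges feature fluorescence read at 667 nm with its signal to noise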
Details: higher = more signal

| Structure (SMILES) | composite z-score |
| --- | --- |
| C=CC[C@@]1(C(=O)N2CCCCC2)N=C(c2ccc(OCCCO)cc2)O[C@@H]1c1ccccc1CN=[N+]=[N-] | -0.0505 |
| C#CCN1[C@@H](Cc2ccc(O)cc2)C(=O)O[C@H](Cc2ccccc2)[C@@H]1/C=C/C1CC1 | -0.14 |
| OCC1C=C(/C=C/c2ccccc2)CN1Cc1ccccc1Br (centres undefined) | -0.0877 |
| COc1ccc(C(=O)Nc2ccc(CN3C(=O)[C@]4(O[C@H](CC(=O)N5CCC[C@H]5CO)[C@@H]([Si](C)(C)c5ccc(OC)cc5)[C@@H]4C)c4ccccc43)cc2)cc1 | -0.0681 |
| CO[C@H]1O[C@H](CO)[C@@H](OC(=O)Nc2ccccc2-c2ccccc2)[C@H](OC(=O)Nc2ccccc2-c2ccccc2)[C@@H]1OC(=O)Nc1ccccc1-c1ccccc1 | -0.0513 |
| O=C1C[C@@](C(=O)NCc2ccccc2)(c2ccc([N+](=O)[O-])cc2)[C@@H](c2ccc(CO)cc2)N1CC12CC3CC(CC(C3)C1)C2 | -0.14 |
| C=C(CCCC)/C(=C/C[C@H](OC(C)=O)c1ccc(OCCO)cc1)c1cnc2ccccc2c1 | -0.108 |
| COC(=O)[C@]1(Cc2ccccc2)N=C(c2ccc(OCCCO)cc2)O[C@@H]1c1ccccc1N=[N+]=[N-] | -0.122 |
| COC(=O)C(CC#Cc1ccc2c(c1)[C@]1(C(=O)N2)[C@H](c2ccc(O)cc2)N2[C@H](c3ccccc3)[C@H](c3ccccc3)OC(=O)[C@H]2[C@@H]1C(=O)N1CCN(c2ncccn2)CC1)C(=O)OC | 0.0669 |
| CO[C@H]1O[C@H](CO)[C@@H](OC(=O)Nc2ccc(Br)cc2)[C@@H]2OC(=O)[C@H](Cc3cccc(Br)c3)C/C=C/C[C@@H](Cc3cccc(Br)c3)C(=O)O[C@@H]12 | -0.129 |
| COCCOC(=O)N1C(=O)[C@@]2(c3cc(C#CC4(O)CCCCCC4)ccc31)[C@H](c1ccccc1OCCO)N1[C@H](c3ccccc3)[C@H](c3ccccc3)OC(=O)[C@H]1[C@@H]2C(=O)N1CCc2cc(OC)c(OC)cc2C1 | -0.0817 |
| [N-]=[N+]=NCc1ccccc1[C@H]1OC(c2ccc(OCCCO)cc2)=N[C@@]1(Cc1ccccc1)C(=O)N1CCCCC1 | -0.133 |
| COCCOC(=O)N1C(=O)[C@@]2(c3cc(C#CC4=CCCCC4)ccc31)[C@H](c1ccc(OCCO)cc1)N1[C@H](c3ccccc3)[C@H](c3ccccc3)OC(=O)[C@H]1[C@@H]2C(=O)N1CCc2cc(OC)c(OC)cc2C1 | -0.0677 |
| COCC(=C=CC[C@H](O)c1cccc(OCCO)c1)CCO | -0.166 |
| C=CC[C@]1(C(=O)NCc2ccccc2)N=C(c2ccc(OCCCO)cc2)O[C@H]1c1ccccc1CN=[N+]=[N-] | -0.104 |
| C=C(CCCC)C(=O)CC[C@@H](OC(C)=O)c1ccc(CO)o1 | -0.108 |
| COc1ccc(C(=O)Nc2cccc(CN3C(=O)[C@]4(O[C@H](CCn5cc(CCO)nn5)[C@@H]([Si](C)(C)c5ccc(OC)cc5)[C@@H]4C)c4ccccc43)c2)cc1 | -0.0142 |
| COC(=O)c1c(CC[C@@H](CO)NC(=O)N[C@@H](Cc2ccccc2)Cn2cc(-c3ccccn3)nn2)oc(C(=O)N2CCOCC2)c1C(=O)OC | -0.0928 |
| C=CCN1C(=O)[C@]2(O[C@H](CCO)[C@@H]([Si](C)(C)c3ccc(OC)cc3)[C@@H]2C)c2cc(N(C=O)c3ccccc3)ccc21 | -0.0315 |
| [N-]=[N+]=Nc1ccccc1[C@H]1OC(c2ccc(OCCCO)cc2)=N[C@@]1(CCS(=O)(=O)c1ccccc1)C(=O)NCc1ccccc1 | -0.037 |
| O=C1OCCC=C[C@H]2OC34C=CCN(CCN5CCOCC5)C(=O)[C@H]3N(CCCCCO)C(=O)[C@@H]4C12 (some centres undefined) | -0.203 |
| O=C1O[C@@H](c2ccccc2)[C@@H](c2ccccc2)N2[C@@H](c3ccc(OCCO)cc3)[C@]3(C(=O)Nc4ccc(C#CCCO)cc43)[C@@H](C(=O)NC[C@H](O)c3ccccc3)[C@H]12 | -0.143 |
| CN1C(=O)C2C=CC(C(O)c3ccccc3)N(N3CCCCC3)C2C1=O (centres undefined) | 0.0521 |
| O=C1NC(=O)C2C1C=CC(C(O)c1ccc(I)cc1)N2Nc1ccc(Cl)cc1Cl (centres undefined) | 0.127 |

Target: Carbonic anhydrase 2 (Homo sapiens) (UniProt P00918)
Assay: CAII small-molecule binders, profiling panel, biochemical, small-molecule microarray, Alexa647-labelled CAII (AID 1122)
Details: CAII-A647 binding fluorescence, higher = more signal

| Structure (SMILES) | composite z-score |
| --- | --- |
| CN1C(=O)C2C=CC(C(O)c3ccc(F)cc3)N(N(c3ccccc3)c3ccccc3)C2C1=O (centres undefined) | 0.506 |
| Cc1ccc(S[C@]2(C(=O)O)CC(=O)N(Cc3ccccc3C(F)(F)F)[C@@H]2c2ccc(CO)cc2I)cc1 | 0.502 |
| C[N+](C)(C)CCCC[C@@H]1NC(=O)[C@@H]2C[C@H](C(=O)NCCCCCN)[C@H](c3ccc(O)cc3)N2C1=O | 0.72 |
| COCCOC(=O)N1C(=O)[C@@]2(c3cc(C#CCCO)ccc31)[C@H](c1ccc(O)cc1)N1[C@H](c3ccccc3)[C@H](c3ccccc3)OC(=O)[C@H]1[C@@H]2C(=O)N1CCN(c2ncccn2)CC1 | 0.183 |
| O=C(CS)NCCCCCNC(=O)[C@@H]1C[C@@H]2C(=O)NCC(=O)N2[C@@H]1c1ccc(O)cc1 | 0.552 |
| O=C1C2C=CC(C(O)C=Cc3ccc([N+](=O)[O-])cc3)N(n3cnnc3)C2C(=O)N1Cc1ccccc1 (centres undefined) | 0.66 |
| C=C(/C(=C/C[C@H](OC(=O)c1ccncc1)c1ccc(OCCO)cc1)c1cc(C(=O)OC)ccc1OC)C(C)C | 0.514 |
| CN(C)CCCC[C@@H]1NC(=O)[C@H]2C[C@@H](C(=O)NCCCCCN)[C@@H](c3cccc(OCCO)c3)N2C1=O | 0.746 |
| CCCNC(=O)[C@@H]1c2ccccc2C(=O)N(Cc2ccccc2OC)[C@H]1c1ccc(CO)cc1 | 0.604 |
| Cc1ccc(S[C@]2(C(=O)O)CC(=O)N(C(C)C)[C@@H]2c2ccc(CO)cc2)cc1 | 0.648 |
| COCCCNC(=O)[C@@]1(CCS(=O)(=O)c2ccccc2)N=C(c2ccc(OCCCO)cc2)O[C@H]1c1ccccc1N=[N+]=[N-] | 0.695 |
| C=CC[C@@]1(C(=O)N2CCCCC2)N=C(c2ccc(OCCCO)cc2)O[C@@H]1c1ccccc1CN=[N+]=[N-] | 0.671 |
| C#CCN1[C@@H](Cc2ccc(O)cc2)C(=O)O[C@H](Cc2ccccc2)[C@@H]1/C=C/C1CC1 | 0.117 |
| OCC1C=C(/C=C/c2ccccc2)CN1Cc1ccccc1Br (centres undefined) | 0.287 |
| COc1ccc(C(=O)Nc2ccc(CN3C(=O)[C@]4(O[C@H](CC(=O)N5CCC[C@H]5CO)[C@@H]([Si](C)(C)c5ccc(OC)cc5)[C@@H]4C)c4ccccc43)cc2)cc1 | 0.298 |
| CO[C@H]1O[C@H](CO)[C@@H](OC(=O)Nc2ccccc2-c2ccccc2)[C@H](OC(=O)Nc2ccccc2-c2ccccc2)[C@@H]1OC(=O)Nc1ccccc1-c1ccccc1 | 0.374 |
| O=C1C[C@@](C(=O)NCc2ccccc2)(c2ccc([N+](=O)[O-])cc2)[C@@H](c2ccc(CO)cc2)N1CC12CC3CC(CC(C3)C1)C2 | 0.479 |
| C=C(CCCC)/C(=C/C[C@H](OC(C)=O)c1ccc(OCCO)cc1)c1cnc2ccccc2c1 | 0.471 |

| Structure (SMILES) | composite z-score |
| --- | --- |
| COC(=O)[C@]1(Cc2ccccc2)N=C(c2ccc(OCCCO)cc2)O[C@@H]1c1ccccc1N=[N+]=[N-] | 0.279 |
| COC(=O)C(CC#Cc1ccc2c(c1)[C@]1(C(=O)N2)[C@H](c2ccc(O)cc2)N2[C@H](c3ccccc3)[C@H](c3ccccc3)OC(=O)[C@H]2[C@@H]1C(=O)N1CCN(c2ncccn2)CC1)C(=O)OC | 0.476 |
| CO[C@H]1O[C@H](CO)[C@@H](OC(=O)Nc2ccc(Br)cc2)[C@@H]2OC(=O)[C@H](Cc3cccc(Br)c3)C/C=C/C[C@@H](Cc3cccc(Br)c3)C(=O)O[C@@H]12 | 0.275 |
| COCCOC(=O)N1C(=O)[C@@]2(c3cc(C#CC4(O)CCCCCC4)ccc31)[C@H](c1ccccc1OCCO)N1[C@H](c3ccccc3)[C@H](c3ccccc3)OC(=O)[C@H]1[C@@H]2C(=O)N1CCc2cc(OC)c(OC)cc2C1 | 0.527 |
| [N-]=[N+]=NCc1ccccc1[C@H]1OC(c2ccc(OCCCO)cc2)=N[C@@]1(Cc1ccccc1)C(=O)N1CCCCC1 | 0.591 |
| COCCOC(=O)N1C(=O)[C@@]2(c3cc(C#CC4=CCCCC4)ccc31)[C@H](c1ccc(OCCO)cc1)N1[C@H](c3ccccc3)[C@H](c3ccccc3)OC(=O)[C@H]1[C@@H]2C(=O)N1CCc2cc(OC)c(OC)cc2C1 | 0.342 |
| COCC(=C=CC[C@H](O)c1cccc(OCCO)c1)CCO | 0.462 |
| C=CC[C@]1(C(=O)NCc2ccccc2)N=C(c2ccc(OCCCO)cc2)O[C@H]1c1ccccc1CN=[N+]=[N-] | 0.563 |
| C=C(CCCC)C(=O)CC[C@@H](OC(C)=O)c1ccc(CO)o1 | 0.645 |
| COc1ccc(C(=O)Nc2cccc(CN3C(=O)[C@]4(O[C@H](CCn5cc(CCO)nn5)[C@@H]([Si](C)(C)c5ccc(OC)cc5)[C@@H]4C)c4ccccc43)c2)cc1 | 0.43 |
| COC(=O)c1c(CC[C@@H](CO)NC(=O)N[C@@H](Cc2ccccc2)Cn2cc(-c3ccccn3)nn2)oc(C(=O)N2CCOCC2)c1C(=O)OC | 0.696 |
| C=CCN1C(=O)[C@]2(O[C@H](CCO)[C@@H]([Si](C)(C)c3ccc(OC)cc3)[C@@H]2C)c2cc(N(C=O)c3ccccc3)ccc21 | 0.561 |
| [N-]=[N+]=Nc1ccccc1[C@H]1OC(c2ccc(OCCCO)cc2)=N[C@@]1(CCS(=O)(=O)c1ccccc1)C(=O)NCc1ccccc1 | 0.684 |
| O=C1OCCC=C[C@H]2OC34C=CCN(CCN5CCOCC5)C(=O)[C@H]3N(CCCCCO)C(=O)[C@@H]4C12 (some centres undefined) | 0.848 |
| O=C1O[C@@H](c2ccccc2)[C@@H](c2ccccc2)N2[C@@H](c3ccc(OCCO)cc3)[C@]3(C(=O)Nc4ccc(C#CCCO)cc43)[C@@H](C(=O)NC[C@H](O)c3ccccc3)[C@H]12 | 0.165 |
| CN1C(=O)C2C=CC(C(O)c3ccccc3)N(N3CCCCC3)C2C1=O (centres undefined) | 0.846 |
| O=C1NC(=O)C2C1C=CC(C(O)c1ccc(I)cc1)N2Nc1ccc(Cl)cc1Cl (centres undefined) | 0.404 |
